Among the data in PubChem BioAssay are outcome values, retold here.

Activity calls are given as the source filed them.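 How the source made its calls: active means compound raising the membrane signal above positive-control mean plus 3 SD in both repeats, and a primary screen hit; inactive means the rest.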

The target in the assay is Short transient receptor potential channel 6 (Mus musculus) (UniProt Q61143). The assay is described as follows: positive modulators of mouse TRPC6 channel – HEK293 cells, membrane potential dye, duplicate, selectivity assay for TRPC4 potentiator project, confirmation (AID 434952). Conditions: HEK293 TRPC6, membrane potential dye fluorescence, at 10 µM, maximal acetylcholine added after compound.
Short transient receptor potential channel 6 (Mus musculus), sequence (Q61143 whole entry, looked up): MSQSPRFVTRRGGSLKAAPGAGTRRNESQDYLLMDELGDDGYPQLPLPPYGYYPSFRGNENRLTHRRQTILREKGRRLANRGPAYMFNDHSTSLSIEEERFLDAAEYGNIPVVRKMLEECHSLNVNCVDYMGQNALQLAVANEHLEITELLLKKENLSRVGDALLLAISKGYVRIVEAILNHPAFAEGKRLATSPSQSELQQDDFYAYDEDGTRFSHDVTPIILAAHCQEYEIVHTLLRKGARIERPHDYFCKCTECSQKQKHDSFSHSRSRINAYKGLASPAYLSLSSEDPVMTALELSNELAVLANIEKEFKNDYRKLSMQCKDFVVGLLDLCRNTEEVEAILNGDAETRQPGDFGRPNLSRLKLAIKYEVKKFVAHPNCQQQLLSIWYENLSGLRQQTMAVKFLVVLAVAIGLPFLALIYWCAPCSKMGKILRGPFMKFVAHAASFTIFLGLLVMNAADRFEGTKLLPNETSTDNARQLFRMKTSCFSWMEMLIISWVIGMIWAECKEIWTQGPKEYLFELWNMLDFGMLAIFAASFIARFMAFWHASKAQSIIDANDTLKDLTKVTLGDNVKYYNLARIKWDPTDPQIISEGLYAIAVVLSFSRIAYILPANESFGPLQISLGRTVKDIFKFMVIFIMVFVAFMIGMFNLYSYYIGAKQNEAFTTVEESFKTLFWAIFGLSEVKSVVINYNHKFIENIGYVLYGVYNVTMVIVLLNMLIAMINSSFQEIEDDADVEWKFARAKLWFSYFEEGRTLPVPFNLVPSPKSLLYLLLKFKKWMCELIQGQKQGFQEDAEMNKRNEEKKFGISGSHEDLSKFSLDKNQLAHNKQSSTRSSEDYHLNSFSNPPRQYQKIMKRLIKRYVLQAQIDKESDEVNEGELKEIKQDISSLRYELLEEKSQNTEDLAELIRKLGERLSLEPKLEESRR
For `COC(=O)c1ccccc1NC(=O)c1cnn2cccnc12`, the outcome was inactive.

Consider `Cc1cc(Cl)ccc1OC(C)C(=O)Nc1ccccc1N1CCOCC1` (stereo unspecified), for which the outcome was inactive.

Regarding `CC(C(=O)c1ccc(Br)cc1)[n+]1cccc(NC(=O)c2ccccc2)c1` (stereo unspecified), the result was inactive.

For the compound `Cn1c(SCCOc2ccccc2F)nc2ccccc2c1=O`, the outcome was inactive.

In the case of `O=C(CN1CCCN(S(=O)(=O)c2ccc(F)cc2)CC1)Nc1ccccc1Br`, the outcome was inactive.

On to `Cc1c(CCOC(=O)c2ccccc2)sc[n+]1CC(=O)c1ccc(Br)cc1`, for which the result was inactive.

`Cc1c(N2C(=O)/C(=C/c3ccccc3)SC2=S)c(=O)n(-c2ccccc2)n1C`: the outcome was inactive.

Take `CCOC(=O)Cc1csc(NC(=O)NC2(C(F)(F)F)Oc3cc(Cl)c(Cl)cc3O2)n1`: the result was inactive.

As to `CCCn1nc(C(=O)NC2CCCc3ccccc32)c2ccccc2c1=O` (stereo unspecified), the outcome was inactive.

Regarding `CCOC(=O)c1c(C)n(-c2ccc(C)cc2)c2ccc(OCC(O)CNCC3CCCO3)cc12` (stereo unspecified), the result was inactive.

In the case of `O=C(NCCCN1CCN(CCCNC(=O)c2cccc(Cl)c2)CC1)c1cccc(Cl)c1`, the result was inactive.

Regarding `COC(=O)[C@@]12CCCCN1[C@H](c1ccc(-c3ccc(C(C)=O)cc3)cc1)[C@@H]1C(=O)N(C)C(=O)[C@@H]12`, the outcome was inactive.

Consider `Cc1ccc(CNC(=O)CSc2nc(=O)n3ccccc3n2)cc1`, for which the result was inactive.

Consider `CCCCCCc1cc2cc(-c3nnc(-c4ccccc4O)o3)c(=O)oc2cc1O`, for which the result was inactive.

For the compound `CCCCN(C)CCNC(=O)C1CCCN(S(=O)(=O)c2cccc3nsnc23)C1` (stereo unspecified), the outcome was inactive.

Consider `Cc1cccc(NC(=O)CNC(=O)CN2C(=O)NC3(CCCCC3C)C2=O)c1C` (stereo unspecified), for which the outcome was inactive.
